The results in this text go back to PubChem BioAssay.

Molecules are shown by their SMILES.

Test system in the first experiment: not listed separately
Put plainly: JC-1 mitochondrial potential readout, lung cancer cells – cell-based, A549, JC-1 fluorescence, basal, 24 h, 100 nL, profiling panel (AID 1138).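 Also: A549 lung adenocarcinoma cells under basal conditions with no added stimulus; test concentration not given here.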 Particulars: higher = more signal.
`CCOC(=O)[C@H](Cc1ccccc1)NC(=O)CCC1CC(OC(=O)NCc2cccc3ccccc23)CC2(CCCC(COC(=O)NCCc3ccccc3OC)O2)O1` (stereo partly specified): the z-score was -0.538. Still for that read-out and setting: the result for `O=C1C=C[C@@H](O)[C@@H]2[C@@H]3C(=O)N(c4cccc(Oc5ccccc5)c4)C(=O)[C@@H]3CC[C@@H]12` reads -0.774; that for `O=C1C=C[C@@H](O)[C@@H]2[C@@H]3C(=O)N(Cc4ccccc4)C(=O)[C@@H]3CC[C@@H]12`, 0.831; that for `COC(=O)[C@H](C)NC(=O)CCC1CC(OC(=O)NCc2ccc3c(c2)OCO3)CC2(CCCC(COC(=O)NCc3ccccc3)O2)O1` (stereo partly specified), 1.05. `COc1ccc(COC(=O)NN=C2C[C@@H](O)[C@@H](O)[C@@H]3[C@@H]4C(=O)N(C(C)(C)C)C(=O)[C@@H]4CC[C@@H]23)cc1` gave a z-score of -0.367.

A further experiment concerns Lefty1. The experiment is described as follows: Lefty1 protein binding to printed compounds – biochemical, small-molecule microarray, 635/667 nm fluorescence, primary screen (AID 1139). Particulars: fluorescence 635/667, higher = more signal.
As to `CSCC[C@@H]1NC(=O)CC=C[C@@H](C)COC(=O)[C@H](C)COC1=O`, the composite z-score was 1.85.

`CC1(C)O[C@H]2O[C@H]([C@H](O)CON=C3[C@H]4CCn5c(=O)n(-c6ccccc6)c(=O)n5[C@H]4[C@H](O)[C@@H]4O[C@H]34)[C@H](O)[C@H]2O1` gave a composite z-score of 0.222. On the same count and under the same terms, then `COc1cccc([C@H]2Oc3ccc(OC)cc3C(=NO[C@@H](C)c3cc(-c4c(C)cc(C)cc4C)no3)[C@@H]2O)c1`, with -2.4; and `CC(=O)OC[C@H]1O[C@H](C#CCCc2ccccc2)C=C[C@@H]1OC(C)=O`, with 1.22; and `CC(C)=CCCC(C)=CCON=C1C[C@@H](O)[C@@H](O)[C@@H]2[C@@H]3C(=O)N(C4CCCCC4)C(=O)[C@@H]3CC[C@H]12`, with 1.48.

The compound `COC(=O)[C@H](C)NC(=O)CCC1CC(OC(=O)NCc2ccc3c(c2)OCO3)CC2(CCCC(COC(=O)NCCc3ccc(Cl)cc3)O2)O1` (stereo partly specified) returned a composite z-score of 0.398.

On to `COC(=O)[C@H](C)NC(=O)CCC1CC(OC(=O)NCCc2ccc(F)cc2)CC2(CCCC(COC(=O)NCC3CCCCC3)O2)O1` (stereo partly specified), for which the composite z-score stood at 0.744. Same read-out and setting: then `CCN1C(=O)[C@H]2[C@H]3[C@H](O)[C@H](O)CC(=NO[C@H](C)c4cn([C@H](CO)Cc5ccccc5)nn4)[C@@H]3CC[C@H]2C1=O`, with 0.734; and `CCN1C(C)=C(C(=O)OC)[C@@H](c2ccccc2)N2C(=O)[C@](O)(C(=O)OC)CC(C(C)=O)=C12`, with 0.638. For `C=CC[C@@H]1C=C[C@H](ON=C(C)CCN2CCCCc3nc(C)c(C)cc32)[C@@H](CO)O1`, the composite z-score was 1.56.

`CC(C)=NOC(C)CN1CCCCc2nc(C)c(C)cc21` (stereo unspecified): the composite z-score was determined as 0.603. The same measure, in the same setting: the result for `CCOC(=O)[C@H](Cc1ccccc1)NC(=O)CCC1CC(OC(=O)NCCc2ccc(F)cc2)CC2(CCCC(COC(=O)NCCOc3ccccc3)O2)O1` (stereo partly specified) reads 1.29; that for `Cc1ccc(S(=O)(=O)N[C@@H]2COC(=O)CC=C[C@@H](C)[C@H](NS(=O)(=O)c3ccc(C)cc3)COC(=O)[C@H](C)NC(=O)CC=C[C@H]2C)cc1`, 0.61.

The compound `CCOC(=O)CCN1C(=O)[C@H]2[C@H]3[C@H](O)[C@H](O)CC(=NOCC(C)C)[C@@H]3CC[C@H]2C1=O` came in with a composite z-score of 0.929. The same measure, in the same setting: the result for `CC(=O)OC[C@H]1O[C@H](CCON=C(C)CCN2CCCc3nc(C)c(C)cc32)C=C[C@@H]1OC(C)=O` reads 0.997; that for `Cc1cc2c(nc1C)CCCCN2CC(O)CN1CCCc2nc(-c3ccc(Br)cc3)ccc21` (stereo unspecified), 0.998. The same measure, in the same setting: the result for `CC(C)(C)N1C(=O)[C@H]2[C@@H]3C(=CC[C@H]2C1=O)C(=O)[C@H]1O[C@H]1[C@H]3O` reads -0.0815; that for `CC(CCN1CCCc2nc(C)c(C)cc21)=NOC[C@@H](C)[C@H](OCc1ccccc1)C(C)C`, 0.241; that for `CON=C(C)CCC(=O)OC[C@H]1O[C@H](C#Cc2ccccc2)C=C[C@@H]1Oc1ccc(C)cc1`, 0.569.

In turn, `C[C@@H]1CC[C@@H](C(=O)O)N[C@H]1c1cccc(N2CCOCC2)c1` gave a composite z-score of 0.554. Still for that read-out and setting: the result for `O=C1C2=CC[C@H]3C(=O)N(C4CCCCC4)C(=O)[C@H]3[C@H]2[C@H](O)[C@@H]2O[C@H]12` reads -0.455; that for `CCOC(=O)[C@H](Cc1ccccc1)NC(=O)CCC1CC(OC(=O)NCCc2ccc(F)cc2)CC2(CCCC(COC(=O)NCc3cccc(C(F)(F)F)c3)O2)O1` (stereo partly specified), 1.64.

As to `O=C1[C@H]2[C@H]3[C@H](O)[C@H](O)CC(=NO[C@@H]4O[C@H](CO)[C@@H](O)[C@H](O)[C@H]4O)[C@H]3CC[C@H]2C(=O)N1C[C@@H]1CCCO1`, the composite z-score was determined as 0.0013. Still for that read-out and setting: the result for `CC(CCC(=O)OC[C@H]1O[C@H](C#Cc2ccccc2)C=C[C@@H]1Oc1ccc(C)cc1)=NOC[C@@H](C)[C@H](OCc1ccccc1)C(C)C` reads -0.295; that for `C[C@@H]1CC[C@H]2C(=O)OC(Cc3ccccc3)CN2[C@H]1c1ccc(Br)cc1` (stereo partly specified), 0.789. On to `COC(=O)CC=C[C@@H](C)[C@@H](C=NOC[C@@H](O)COCc1ccco1)OC`, for which the composite z-score was determined as 1.02.

Regarding `CCc1cc2c(nc1CC)CCN(CCC(C)=NOC[C@@H](C)[C@H](OCc1ccccc1)C(C)C)C2`, the composite z-score was -0.465. On the same count and under the same terms, then `O=C1C2=CC[C@H]3C(=O)N(C[C@@H]4CCCO4)C(=O)[C@H]3[C@H]2[C@H](O)[C@@H]2O[C@H]12`, with 0.233.

`CCOC(=O)CCN1C(=O)[C@H]2[C@H]3[C@H](O)[C@H](O)CC(=NNC(=O)OCC)[C@H]3CC[C@H]2C1=O` had a composite z-score of 1.01. Still for that read-out and setting: the result for `COc1ccc2c(c1)O[C@@H](c1cccc(C(F)(F)F)c1)[C@H](O)C2=O` reads 0.309. Still for that read-out and setting: the result for `COC(=O)CC=C[C@@H](C)[C@@H](C=NOC(C)CN1CCCCc2nc(C)c(C)cc21)NS(=O)(=O)c1ccc(C)cc1` (stereo partly specified) reads 0.417. The same measure, in the same setting: then `CCOC(=O)[C@H](Cc1ccccc1)NC(=O)CCC1CC(OC(=O)NCc2cccc3ccccc23)CC2(CCCC(COC(=O)NCCc3ccccc3OC)O2)O1` (stereo partly specified), with 0.99. `O=C1C=C[C@@H](O)[C@@H]2[C@@H]3C(=O)N(c4cccc(Oc5ccccc5)c4)C(=O)[C@@H]3CC[C@@H]12` came in with a composite z-score of 0.478. The same measure, in the same setting: the result for `O=C1C=C[C@@H](O)[C@@H]2[C@@H]3C(=O)N(Cc4ccccc4)C(=O)[C@@H]3CC[C@@H]12` reads 0.314. In the case of `COC(=O)[C@H](C)NC(=O)CCC1CC(OC(=O)NCc2ccc3c(c2)OCO3)CC2(CCCC(COC(=O)NCc3ccccc3)O2)O1` (stereo partly specified), the composite z-score came out at 0.827. `COc1ccc(COC(=O)NN=C2C[C@@H](O)[C@@H](O)[C@@H]3[C@@H]4C(=O)N(C(C)(C)C)C(=O)[C@@H]4CC[C@@H]23)cc1`: the composite z-score amounted to 0.548.
